ELG1 genotoxic: inducers of genotoxicity in HEK293T ELG1-luciferase cells; HEK293T ELG1-luciferase reporter, luminescence, 16 h; Potency, µM (series often up to 46 µM), most hits filed as activators; 330,000 tested, 1.3% active; AID 504466; note: nearly all actives have a fitted effect of over 60% in size
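Quantitative HTS format in 1536-well plates. HEK293T ELG1-luciferase reporter cells receive test compound and are incubated 16 hr at 37 °C, 5% CO2; ONE-Glo added, 30 min room temperature, then luminescence read.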
NPC1 promoter act: activates the NPC1 promoter | Huh7 NPC1 promoter luciferase reporter, 24 h | Potency, µM (titrated, usually from 9.22 µM), usual class: activators | 320,000 tested, 2.4% active; note: nearly all actives have a fitted effect of over 60% in size
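Stably transfected Huh7 (NPC1 promoter→luciferase), 1500 cells/well in Opti-MEM + 10% FBS, 2 h settle, then compound 24 h at 37 °C. Luminescence after 10 min with Amplite reagent.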
Rab9 prom act: Rab9 promoter activation | Huh7 Rab9 promoter-luciferase reporter, luminescence, 24 h | Potency, µM (series often up to 9.22 µM), hits mostly activators | 320,000 tested, 2.8% active | AID 485297; note: nearly all actives have a fitted effect of over 60% in size
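Promoter activation is measured as luciferase luminescence in Huh7 cells stably transfected with a Rab9 promoter–luciferase construct, following 24 h compound exposure at 37 °C and 10 min reagent incubation at ambient temperature.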
p53 reactivator: restores transcriptional activity of mutant p53. H1299 p53-A138V BP100-luciferase reporter, luminescence, 24 h. Potency, µM (series often up to 92.2 µM), most hits filed as activators. 320,000 tested, 0.063% active. AID 504706; note: nearly all actives have a fitted effect of over 45% in size
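H1299 (p53-null), stable ts p53-A138V + BP100-Luc; 1000 cells/well, Opti-MEM/10% FBS; cpd 4 pt, 1:5; 24 h, 37 deg C, 5% CO2; detection reagent 10 min RT; luminescence.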
SMN2 splice enh: enhancers of SMN2 splice variant expression | HEK293 SMN2-luciferase splicing reporter, luminescence, 30-36 h | 210,000 tested, 2.8% active | Potency, µM (top dose mostly 46.1 µM), most hits filed as activators; note: nearly all actives have a fitted effect of over 55% in size
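HEK293 cells carry an SMN2 […]–luciferase reporter in which exon 7 inclusion puts luciferase in frame. Cells were plated 10-12 h before compound addition, then incubated 30-36 h at 37C. ONE-Glo luminescence was read; sodium butyrate at 4.5 mM final served as control.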
FLuc modulator: inhibits or activates purified firefly luciferase, miR-21 counter-screen | AID 588342 | Potency, µM (doses to about 57.5 µM), hits mostly inhibitors | purified FLuc, Km substrates, luminescence inhibition | 360,000 tested, 6.9% active | P08659; note: nearly all actives have a fitted effect of over 55% in size
Target sequence (P08659 whole entry, looked up): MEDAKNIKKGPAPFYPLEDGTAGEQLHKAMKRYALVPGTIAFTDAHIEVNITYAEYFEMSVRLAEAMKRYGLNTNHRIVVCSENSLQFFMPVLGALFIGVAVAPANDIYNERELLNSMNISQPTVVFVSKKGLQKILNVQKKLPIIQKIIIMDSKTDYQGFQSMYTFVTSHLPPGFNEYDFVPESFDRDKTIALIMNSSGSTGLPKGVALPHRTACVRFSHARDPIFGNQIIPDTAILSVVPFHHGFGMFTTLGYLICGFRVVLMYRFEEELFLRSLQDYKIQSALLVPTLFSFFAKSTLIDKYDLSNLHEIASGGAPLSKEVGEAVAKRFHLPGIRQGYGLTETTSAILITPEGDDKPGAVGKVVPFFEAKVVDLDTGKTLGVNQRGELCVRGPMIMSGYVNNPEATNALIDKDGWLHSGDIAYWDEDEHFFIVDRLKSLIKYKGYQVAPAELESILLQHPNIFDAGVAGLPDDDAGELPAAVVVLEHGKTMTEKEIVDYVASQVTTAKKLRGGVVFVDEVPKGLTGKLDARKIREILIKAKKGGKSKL
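Purified P. pyralis luciferase, 10 nM final, with Km-level 10 uM D-luciferin and 10 uM ATP in 50 mM Tris acetate pH 7.5, 10 mM Mg acetate, 0.01% Tween-20, 0.05% BSA; 6-point qHTS titration about 60 µM downward; luminescence read.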
Of the large screens only hits and unclear results are named; the others gave an inactive call. Most compounds without a hit are left out; they make up all but 7.3% or so of the library. Calls come from the whole dose curve; as a rule, active = well fitted curve in the direction sought with a large enough effect; inconclusive = small, poorly fitted or top-dose-only effect, or another doubt; inactive = no such curve, though single readings can be large; an effect the other way counts as inactive or inconclusive.

COc1ccccc1NC(=O)c1ccc(COc2ccc3c(c2)CCC3)cc1	SMN2 splice enh 11.2µM
CC(=O)Nc1ccc(NC(=O)C(NS(=O)(=O)c2cccc3nsnc23)C(C)C)cc1 (configuration not stated)	none (no result: SMN2 splice enh)
CC12CCC(C/C1=N\N=C1\NC(=O)/C(=C\c3ccc(Cl)cc3)S1)C2(C)C (configuration not stated)	p53 reactivator inconclusive, FLuc modulator 6.01µM
O=C(NC1CCCCC1)c1ccc2c(c1)OCCO2	ELG1 genotoxic 20.6µM, NPC1 promoter act 1.41µM, Rab9 prom act 3.16µM, p53 reactivator inconclusive, FLuc modulator 13.5µM (no result: SMN2 splice enh)
Cn1cc(/C=C/C(=O)c2ccccc2)c2ccccc21	ELG1 genotoxic 1.83µM, NPC1 promoter act 1.58µM, Rab9 prom act 1.26µM, p53 reactivator inconclusive, FLuc modulator 0.536µM (no result: SMN2 splice enh)
OCCNc1nc(Nc2ccc(Br)cc2)nc2ccccc12	FLuc modulator 17µM
COc1cccc(NC(=O)CN(C)C(=O)CSc2nc3ccccc3s2)c1	none (no result: SMN2 splice enh)
Clc1ccc(-n2ncc3c(NCc4ccccn4)ncnc32)cc1	NPC1 promoter act inconclusive, Rab9 prom act inconclusive (no result: FLuc modulator)
CC(=O)N[C@@H](Cc1c[nH]c2ccccc12)C(=O)NCc1ccccc1	none (no result: SMN2 splice enh)
CCOC(=O)c1cnc(NCc2ccccc2OC)c2ccccc12	none (no result: ELG1 genotoxic, NPC1 promoter act, Rab9 prom act, p53 reactivator, SMN2 splice enh)
CCN(CC)c1ccc(/C=C/C(=O)C2C(=O)C=C(C)OC2=O)cc1 (configuration not stated)	ELG1 genotoxic inconclusive, NPC1 promoter act 1.6µM, Rab9 prom act 2.8µM, p53 reactivator inconclusive, SMN2 splice enh inconclusive, FLuc modulator 8.5µM
O=C1c2ccccc2C(=O)c2c1ccc(O)c2O	none (no result: ELG1 genotoxic, NPC1 promoter act, Rab9 prom act, p53 reactivator, FLuc modulator)
CCCCCCN(C(=O)CCCCCN1C(=O)NC(c2ccccc2-c2ccccc2)C(C(=O)OCc2ccccc2)=C1C)C(C(=O)NCCCC)c1ccc(OCC(=O)OC)c(C(=O)OC)c1 (configuration not stated)	none (no result: ELG1 genotoxic, NPC1 promoter act, Rab9 prom act, p53 reactivator, FLuc modulator)
COc1ccc(/C=N/NC(=O)CSc2ccccn2)cc1OC	FLuc modulator 19µM (no result: SMN2 splice enh)
COc1cc(C(=O)Nc2ccc3c(c2)CCN3C(C)=O)cc(OC)c1OC	ELG1 genotoxic inconclusive, SMN2 splice enh inconclusive, FLuc modulator inconclusive
CCCn1cnc2c(SCC(=O)O)nc(N)nc21	none (no result: ELG1 genotoxic, NPC1 promoter act, Rab9 prom act, p53 reactivator, FLuc modulator)
C(=C\c1cc(/C=C/c2ccccc2)ncn1)/c1ccccc1	ELG1 genotoxic inconclusive, FLuc modulator 12µM
Cc1ccccc1NC(=O)CC(=O)c1ccccc1	Rab9 prom act inconclusive, FLuc modulator inconclusive (no result: p53 reactivator, SMN2 splice enh)
CCOC(=O)c1nn(-c2ccc3c(c2)OCCO3)cc1O	ELG1 genotoxic 8.2µM, NPC1 promoter act 2.8µM, Rab9 prom act 2.8µM, SMN2 splice enh inconclusive, FLuc modulator 3µM
N/C(=N\OC(=O)Cc1cccs1)c1cccc([N+](=O)[O-])c1	p53 reactivator inconclusive, FLuc modulator inconclusive
CSc1cccc(NC(=O)/C=C/c2cccc(Cl)c2)c1	NPC1 promoter act inconclusive, Rab9 prom act 3.16µM, p53 reactivator inconclusive, SMN2 splice enh 14.1µM, FLuc modulator 8.49µM
COc1ccc(N2CCN(S(=O)(=O)c3ccc4c(c3)CCCN4C(C)=O)CC2)cc1	none (no result: ELG1 genotoxic, NPC1 promoter act, Rab9 prom act, p53 reactivator, SMN2 splice enh)
Oc1ccc(NCc2ccc(OCc3ccccc3Cl)cc2)cc1	FLuc modulator 26.9µM (no result: ELG1 genotoxic, NPC1 promoter act, Rab9 prom act, p53 reactivator)
N/C(=N\OC(=O)Cc1ccccc1)c1ccc(Br)cc1	p53 reactivator inconclusive, FLuc modulator inconclusive
CC(=O)N(c1ccccc1)c1nnc(-c2cnc(C)cn2)s1	ELG1 genotoxic 9.2µM, NPC1 promoter act 1.58µM, Rab9 prom act 3.16µM, FLuc modulator inconclusive (no result: SMN2 splice enh)
O=C(N/N=C/c1cccs1)c1cc(-c2ccc3ccccc3c2)n[nH]1	none
CCCC(=O)Nc1ccc(-c2cn3cccnc3n2)cc1	Rab9 prom act inconclusive, FLuc modulator 16.9µM (no result: SMN2 splice enh)
COc1ccccc1-c1cc(C(=O)NC(C)c2ccccc2)no1 (configuration not stated)	none (no result: SMN2 splice enh)
COC(=O)c1noc(-c2ccc(C)cc2)n1	FLuc modulator 11µM
CC(C)c1ccc(/C=C/C(=O)Nc2ccc(CN3CCOCC3)cc2)cc1	FLuc modulator 12µM (no result: SMN2 splice enh)
CCOc1ccc(C(=O)N2CCC(c3nc4ccccc4o3)CC2)cc1	none (no result: ELG1 genotoxic, NPC1 promoter act, Rab9 prom act, p53 reactivator, SMN2 splice enh)
